Screens: PubChem, National Center for Advancing Translational Sciences (NCATS)
Only some compounds are listed: those with a hit (about 18% of all), similar ones and a draw of the others.
Six1-Eya2 blk: qHTS Assay for Inhibitors of the Six1/Eya2 Interaction; AlphaScreen GST-Six1/His-Eya2 binding, biochemical; hits give low values; AID 651725, 2012; activity change, % (no concentration beside the values); actives 0.56% (n = 360,000); Homeobox protein SIX1 (Homo sapiens) + Protein phosphatase EYA2 (Homo sapiens), …; in the data active means activity change below about -65%; inconclusive means mostly about -30% to -63%
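GST-Six1 + His-Eya2 (5X stock: 250/500 nM); Tris pH 8.0, 300 mM NaCl, 0.05% BSA, 0.02% Tween 20; GSH donor/Ni acceptor beads; 1 h 37 °C dark; AlphaScreen readout.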
DT40 TDP1 no CPT: qHTS for Inhibitors of human tyrosyl-DNA phosphodiesterase 1 (TDP1): qHTS in cells in absence of CPT. DT40 Tdp1-/- hTDP1 cells, no CPT, ATP luminescence, 48 h. Potency, µM (titrated, usually from 46.2 µM), without a hit: at the top dose activity change, negative = growth inhibition, hits mostly inhibitors. actives 15% (n = 420,000); further: potency means the concentration at half of the fitted maximal effect; nearly all actives have a fitted effect of over 55% in size
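Growth of hTDP1-complemented DT40 Tdp1-knockout cells is measured by ATP luminescence after at least 48 hr compound exposure at 37 °C, with DMSO substituting for the 20 nM CPT used in the parallel screen.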
DT40 TDP1 CPT: qHTS for Inhibitors of human tyrosyl-DNA phosphodiesterase 1 (TDP1): qHTS in cells in presence of CPT; chicken DT40 Tdp1-/-;hTDP1 cells + 20 nM CPT, ATP luminescence, 48 h; Potency, µM (titrated, usually from 46.2 µM), for inactives: at the top dose activity change, negative = growth inhibition, hits mostly inhibitors; actives 12% (n = 420,000); AID 686979, 2013; further: potency means the concentration at half of the fitted maximal effect; nearly all actives have a fitted effect of over 55% in size
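Cell growth measured by CellTiter-Glo luminescence after a minimum 48 h, 37 C compound exposure with 20 nM CPT in Tdp1-knockout DT40 cells stably expressing hTDP1, seeded 400/well; qHTS titration format.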
TDP1 inh: qHTS Assay for Inhibitors of Tyrosyl-DNA Phosphodiesterase (TDP1) | Tyrosyl-DNA phosphodiesterase 1 (Homo sapiens), Q9NUW8 | recombinant TDP1, AlphaScreen DNA substrate cleavage | Potency, µM (highest dose often 130 µM), inactives show at the highest dose activity change, negative = inhibition, hits mostly inhibitors | actives 0.28% (n = 350,000) | AID 485290, 2010; further: potency means the concentration at half of the fitted maximal effect; nearly all actives have a fitted effect of over 40% in size
Target sequence (Q9NUW8 whole entry, looked up): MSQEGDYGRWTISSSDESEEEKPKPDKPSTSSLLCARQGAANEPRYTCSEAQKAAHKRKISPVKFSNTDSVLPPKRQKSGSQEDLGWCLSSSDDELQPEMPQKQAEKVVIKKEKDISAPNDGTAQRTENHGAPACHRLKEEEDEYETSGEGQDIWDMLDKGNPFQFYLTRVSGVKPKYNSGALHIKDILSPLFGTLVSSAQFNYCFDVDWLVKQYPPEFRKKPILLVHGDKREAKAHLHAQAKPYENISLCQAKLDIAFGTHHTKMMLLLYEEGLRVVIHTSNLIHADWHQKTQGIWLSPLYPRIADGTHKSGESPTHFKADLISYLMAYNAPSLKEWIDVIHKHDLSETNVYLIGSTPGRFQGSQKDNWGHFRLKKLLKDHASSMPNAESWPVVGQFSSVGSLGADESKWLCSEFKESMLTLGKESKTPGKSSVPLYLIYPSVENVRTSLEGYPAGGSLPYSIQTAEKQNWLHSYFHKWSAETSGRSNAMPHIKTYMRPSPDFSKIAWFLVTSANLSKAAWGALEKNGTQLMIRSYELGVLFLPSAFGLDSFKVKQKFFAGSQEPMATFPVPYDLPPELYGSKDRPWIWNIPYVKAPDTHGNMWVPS
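E. coli-derived human Tdp1, 1 nM final. Cpd preinc 15 min RT; substrate 15 nM final, 5 min RT; AS bead mix 10 ug/ml final, 10 min RT. Signal loss = tyrosine-FITC cleavage. No-enzyme wells = max signal.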
IL-1B inflam inh: qHTS for Inhibitors of Inflammasome Signaling: IL-1-beta AlphaLISA Primary Screen. THP-1 LPS/ATP IL-1B secretion, AlphaLISA, 16 h; hits give low values. activity change, % at 57.5 µM. actives 4.7% (n = 360,000); in the data active means activity change below about -50%; inconclusive means mostly about -30% to -49%
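Secreted IL-1B measured by AlphaLISA bead assay after 16 h compound exposure of THP-1 cells; compounds (final up to 57.5 uM) added 1 h before LPS (250 ng/mL) and ATP (1.25 mM) stimulation; lower signal means less secretion.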
CtBP-E1A blk: qHTS Assay for Inhibitors of the CtBP/E1A Interaction | CtBP / adenovirus E1A interaction (AlphaScreen) | actives 0.49% (n = 340,000) | AlphaScreen GST-E1A/His-CtBP binding, 1536-well; hits give low values | activity change, % (concentration not given with the values); in the data active means activity change below about -65%; inconclusive means mostly about -30% to -63%
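Protein mix (5X: 125 nM each GST-E1A, His-CtBP) was incubated with pinned compound 2 h at 37 deg C in dark, in 50 mM Tris pH 8.0 buffer with 300 mM NaCl. Glutathione donor and nickel acceptor beads followed; AlphaScreen signal read after 1 h.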
* = called active by the depositor. Unless noted, the call rests on the fitted dose curve; in most records, active means well fitted curve in the direction sought with a large enough effect; inconclusive means small, poorly fitted or top-dose-only effect, or another doubt; inactive means no such curve, though single readings can be large; an effect the other way counts as inactive or inconclusive. On the % scale 0 is the no-effect control and ±100 the full control effect.

Results for COc1cc(NC(=O)CN2CCC(Cc3ccccc3)CC2)c(C)cc1[N+](=O)[O-] ?
Six1-Eya2 blk: -2; DT40 TDP1 no CPT: 8.2µM*; DT40 TDP1 CPT: 7.3µM*; TDP1 inh: 11%; IL-1B inflam inh: 17; CtBP-E1A blk: -2

How did CCOC(=O)c1c(C)oc2ncnc(N3CCN(c4ccccc4)CC3)c12 do in these assays?
DT40 TDP1 no CPT: 8.2µM*; DT40 TDP1 CPT: 8.2µM*; TDP1 inh: 6%

Results for COc1ccc(/C=N/NC(=O)c2cccc(NC(=O)c3ccccc3Cl)c2)cc1OC ?
Six1-Eya2 blk: -21; DT40 TDP1 no CPT: inconclusive; DT40 TDP1 CPT: -12%; TDP1 inh: 1%; IL-1B inflam inh: 22; CtBP-E1A blk: -18

What do the screens show for `Cc1ccc(S(=O)(=O)c2nc(S(=O)(=O)c3ccc(C)cc3)c(NC(C)C)s2)cc1`?
DT40 TDP1 no CPT: inconclusive; DT40 TDP1 CPT: 16µM*; TDP1 inh: 9%

Results for CCOC(=O)[C@@H]1[C@H]2COc3ccc(Br)cc3[C@@H]2N2C(=O)N(c3ccccc3)C(=O)[C@@]12C ?
Six1-Eya2 blk: -7; DT40 TDP1 no CPT: -17%; DT40 TDP1 CPT: inconclusive; IL-1B inflam inh: 18; CtBP-E1A blk: -21

Results for CC(C)(C)Nc1nc(SCC(=O)Nc2ccccc2Cl)nc(N2CCOCC2)n1 ?
Six1-Eya2 blk: 2; DT40 TDP1 no CPT: -26%; DT40 TDP1 CPT: inconclusive; TDP1 inh: 2%; IL-1B inflam inh: -13; CtBP-E1A blk: 0

What do the screens show for `N#Cc1c(N)n(CCNC(=O)c2ccccc2)c2nc3ccccc3nc12`?
Six1-Eya2 blk: inconclusive; DT40 TDP1 no CPT: -8%; DT40 TDP1 CPT: -19%; TDP1 inh: 0%; IL-1B inflam inh: -9; CtBP-E1A blk: inconclusive

How did CC1(C)CC(NC(=S)NC(=O)c2cc(Br)ccc2Cl)CC(C)(C)N1 do in these assays?
Six1-Eya2 blk: 6; DT40 TDP1 no CPT: inconclusive; DT40 TDP1 CPT: -12%; TDP1 inh: 1%; IL-1B inflam inh: inconclusive

How did CCO[C@@H]1OC(C(=O)NC2CC2)=C[C@H](C2CCCCC2)[C@H]1CCCO do in these assays?
Six1-Eya2 blk: 1; DT40 TDP1 no CPT: inconclusive; DT40 TDP1 CPT: inconclusive; IL-1B inflam inh: -20; CtBP-E1A blk: 0

Results for Nc1ncnc2c1ncn2CCOCP(=O)(O)O ?
DT40 TDP1 no CPT: -11%; DT40 TDP1 CPT: -11%; TDP1 inh: 5%

Results for O=C(NCC(c1ccco1)N1CCCCC1)c1ccc([N+](=O)[O-])s1 (stereo not drawn) ?
Six1-Eya2 blk: 1; DT40 TDP1 no CPT: 23µM*; DT40 TDP1 CPT: 18µM*; TDP1 inh: 0%; IL-1B inflam inh: -15; CtBP-E1A blk: -1

Results for O=C1C(=Cc2cccc(O)c2O)SC(=S)N1CCCN1CCOCC1 ?
Six1-Eya2 blk: -21; DT40 TDP1 no CPT: 15µM*; DT40 TDP1 CPT: 13µM*; IL-1B inflam inh: -2; CtBP-E1A blk: -10

How did CC(=O)NC(c1ccccc1)c1nc(-c2ccc(C)c(C)c2)cs1 (stereo not drawn) do in these assays?
Six1-Eya2 blk: -3; DT40 TDP1 no CPT: 18µM*; DT40 TDP1 CPT: 16µM*; IL-1B inflam inh: inconclusive; CtBP-E1A blk: 1
